Screening data: PubChem BioAssay, Broad Institute
Compounds with a hit are over-represented: about 2% of the library has one in this group of screens.
STK33 kin inh = inhibitors of human STK33 kinase; actives 0.44% (n = 27,000); ADP-Glo luminescence, MBP substrate; Q9BYT3; inhibition, % at 12.5 µM; in the data active = inhibition above about 20%; inconclusive = no clear call, values can overlap the other calls
ID4 SMM = binders of human ID4 protein | P47928 | small molecule microarray, Flag-ID4 binding, fluorescence F/B | calls only | actives 1.2% (n = 31,000) | AID 624137; call rule not given here;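 note: a binder raises fluorescence above local background on the spot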
Target sequence (P47928 whole entry, looked up): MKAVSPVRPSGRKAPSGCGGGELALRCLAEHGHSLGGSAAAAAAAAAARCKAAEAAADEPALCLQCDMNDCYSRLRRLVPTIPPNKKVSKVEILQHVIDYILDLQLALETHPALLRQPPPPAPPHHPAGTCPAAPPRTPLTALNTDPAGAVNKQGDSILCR
p53 PUMA act = re-activators of the mutant p53 pathway; activation, % at 9.98 µM; actives 1.5% (n = 28,000); SW480 PUMA-promoter luciferase, p53 mutant reactivation; in the data active = activation above about 52%; inconclusive = no clear call, values can overlap the other calls
Of the large screens only hits and unclear results are named; the others gave an inactive call.

Cc1ccc(C(=O)O)cc1NC(=O)COc1ccc(C(C)(C)C)cc1	none
O=C(COc1ccc([N+](=O)[O-])cc1)Nc1cccc(-c2nc3cc(Cl)ccc3o2)c1	p53 PUMA act 59.6
O=C(O)CCCCCCC(=O)Nc1ccc(C2OC(CSCCO)CC(c3ccccc3)O2)cc1 (stereo unspecified)	ID4 SMM active (no result: STK33 kin inh, p53 PUMA act)
Cn1cc(C2=C(c3cn(CCCSC(=N)N)c4ccccc34)C(=O)NC2=O)c2ccccc21	STK33 kin inh 106 (no result: ID4 SMM, p53 PUMA act)
C[C@H](CO)N1C[C@H](C)[C@@H](CN(C)C(=O)Nc2ccccc2)Oc2ccc(NC(=O)Cn3cnnn3)cc2CC1=O	ID4 SMM active (no result: STK33 kin inh)
Cn1cnnc1SCC(=O)c1ccc([N+](=O)[O-])cc1	none
CNC[C@H]1Oc2ccc(NC(=O)c3ccncc3)cc2C(=O)N([C@@H](C)CO)C[C@@H]1C	none (no result: ID4 SMM, p53 PUMA act)
CN(c1cccc(NC(=O)c2ccc(NS(=O)(=O)c3ccccc3)cc2)c1)S(C)(=O)=O	none
C[C@H]1CN([C@@H](C)CO)C(=O)c2cc(NC(=O)Cc3cn(C)c4ccccc34)ccc2O[C@H]1CN(C)C(=O)Nc1ccccc1	ID4 SMM active (no result: STK33 kin inh)
O=c1cc(-c2ccc(O[C@@H]3O[C@H](CO)[C@@H](O)[C@H](O)[C@H]3O)cc2)oc2cc(O)cc(O)c12	STK33 kin inh 49.5 (no result: p53 PUMA act)
COc1cc(CO)ccc1OCC(=O)Nc1ccc(Br)cc1	p53 PUMA act inconclusive
Oc1c(C(Nc2ccccn2)c2c(F)cccc2Cl)cc(Cl)c2cccnc12 (stereo unspecified)	none
Clc1cc(Cl)c2nc(Oc3cccc(N4CCOCC4)c3)sc2c1	none (no result: STK33 kin inh)
O=C(NCc1nc2ccccc2[nH]1)C1=C[C@@H](C2CC2)C[C@@H](OCc2ccc(CO)cc2)O1	none (no result: STK33 kin inh, p53 PUMA act)
CNC[C@@H]1Oc2ccc(NS(=O)(=O)c3ccccc3)cc2C(=O)N([C@H](C)CO)C[C@H]1C	none
Nc1cccc(-c2nnc(SCC(=O)Nc3cccc(Cl)c3)n2-c2ccccc2)c1	none
CNC[C@@H]1OCCCC[C@H](C)Oc2ccc(NS(=O)(=O)c3cn(C)cn3)cc2C(=O)N([C@@H](C)CO)C[C@@H]1C	ID4 SMM active (no result: STK33 kin inh)
C[C@@H]1CN([C@H](C)CO)C(=O)c2cc(NC(=O)Nc3ccc4c(c3)OCO4)ccc2O[C@@H]1CN(C)Cc1ccncc1	none (no result: STK33 kin inh)
Cc1ccc(NC(=O)COc2ccc(Br)cc2CO)cc1	p53 PUMA act 68
O=C(COc1ccc(CO)cc1)Nc1ccc(F)cc1	none
COc1ccc(/C=C/c2cc(O)cc(O[C@@H]3O[C@H](CO)[C@@H](O)[C@H](O)[C@H]3O)c2)cc1	p53 PUMA act 64.3
COc1ccc(C2C(C#N)=C(N)Oc3n[nH]c(-c4ccccc4)c32)cc1CSc1ccccn1 (stereo unspecified)	none
COc1ccc(S(=O)(=O)N(C)CC(=O)Nc2cccc(Cl)c2C)cc1OC	none
COc1ccc(N(C(C)C(=O)N2CCOCC2)S(C)(=O)=O)cc1 (stereo unspecified)	none
O=C(CSc1nc2ccccc2s1)Nc1ccc2c(c1)OCCO2	none
O=C(CN1C(=O)c2cccc3cccc1c23)NCc1ccco1	none
C[C@H](CO)N1C[C@H](C)[C@H](CN(C)Cc2cccc(C(=O)O)c2)Oc2cc(C3=CCCC3)ccc2S1(=O)=O	none (no result: STK33 kin inh)
COC(OC)C1Nc2ccccc2C(=O)N1c1cccc(C(F)(F)F)c1 (stereo unspecified)	none (no result: STK33 kin inh)
O=C(COc1ccc(Cl)cc1CO)Nc1ccc(F)cc1	p53 PUMA act 69
CNC[C@@H]1Oc2ccc(NC(=O)Nc3ccc4c(c3)OCO4)cc2CC(=O)N([C@@H](C)CO)C[C@@H]1C	none
O=C(/C=C/c1ccccc1)CC(=O)/C=C/c1ccccc1	none (no result: ID4 SMM)
C[C@@H]1CN([C@@H](C)CO)S(=O)(=O)c2ccc(C3=CCCC3)cc2O[C@@H]1CN(C)Cc1cccc(C(=O)O)c1	ID4 SMM active (no result: STK33 kin inh)
C[C@@H]1CN([C@H](C)CO)C(=O)Cc2cc(NC(=O)Cc3ccccc3)ccc2O[C@@H]1CN(C)C(=O)Nc1ccccc1	none
O=c1[nH]c2ccccc2c(=O)n1CCCO	none
CC(C)c1ccc(NC(=O)CSc2nnc(-c3ccccc3O)n2C)cc1	none
Cc1cc(S(=O)(=O)NCC(=O)O)ccc1F	none
CCC(Sc1nc(C)cc(C)n1)C(=O)Nc1ccc(-c2nc3ccc(C)cc3s2)cc1 (stereo unspecified)	p53 PUMA act 84.8
O=C(CSc1nnnn1-c1ccccc1)Nc1ccc(Cl)c(C(=O)O)c1	ID4 SMM active
O=C(O)c1ccc(NS(=O)(=O)c2cccc(C(=O)Nc3ccccc3)c2)cc1	none
CNC[C@@H]1OCCCC[C@@H](C)Oc2ccc(NC(=O)Nc3ccc4c(c3)OCO4)cc2C(=O)N([C@H](C)CO)C[C@@H]1C	none (no result: ID4 SMM, p53 PUMA act)
COc1cccc(/C=N/n2cnnc2)c1	none (no result: ID4 SMM, p53 PUMA act)
CN(c1ccccc1C(=O)Nc1ccccc1C(=O)N1CCOCC1)S(C)(=O)=O	none
C=C1C2CCC3[C@]4(C)CCC[C@@](C)(C(=O)O)C4CC[C@]3(C2)[C@H]1OC(C)=O (stereo partly specified)	none
Cc1ccc2nc(-c3ccc(NC(=O)COc4ccc([N+](=O)[O-])cc4)cc3)sc2c1	p53 PUMA act 70.2
COc1ccccc1NC(=O)COc1ccc(Br)cc1CO	none
CC(O)CNS(=O)(=O)c1cccc([N+](=O)[O-])c1 (stereo unspecified)	none
O=[N+]([O-])c1ccc(OCCCSc2ncccn2)cc1	p53 PUMA act 57
O=C(CN1CCN(S(=O)(=O)c2ccc3ccccc3c2)CC1)Nc1cc(Cl)ccc1Cl	none
O=C(O)c1ccc(CSc2n[nH]c(-c3ccco3)n2)cc1	ID4 SMM active
Cc1ccc(NS(=O)(=O)c2cccc(C(=O)Nc3ccccc3C(=O)O)c2)cc1	ID4 SMM active
COc1ccc2c(c1)c(=O)oc1c(C)c(OCC(=O)NCC3CCCO3)ccc12 (stereo unspecified)	p53 PUMA act 52.4
Cc1ccc(NC(=O)COc2ccc(CO)cc2Br)cc1	none
Cc1ccc(NC(=O)COc2ccc(Cl)cc2Br)c([N+](=O)[O-])c1	none
O=c1c(O)c(-c2cc(O)c(O)c(O)c2)oc2cc(O)cc(O)c12	STK33 kin inh 36.5
CCn1c(SCC(=O)Nc2ccc(C(N)=O)cc2)nnc1-c1ccc(F)cc1	ID4 SMM active
CNC[C@@H]1Oc2ccc(NC(=O)Nc3ccc4c(c3)OCO4)cc2C(=O)N([C@@H](C)CO)C[C@H]1C	ID4 SMM active (no result: STK33 kin inh)
COc1ccccc1NC(=O)N(C)C[C@H]1OCc2cnnn2CCCC(=O)N([C@@H](C)CO)C[C@H]1C	none
C=C1C(=O)O[C@@H]2C[C@@]3(C)CC(=O)C=C(C)C3C[C@H]12 (stereo partly specified)	none (no result: ID4 SMM, p53 PUMA act)
CC(C)c1ccc(NN2C(=O)CC(c3ccccc3)C2=O)cc1 (stereo unspecified)	none (no result: ID4 SMM, p53 PUMA act)
Cc1noc(C)c1NC(=O)N(C)C[C@H]1OCCCC[C@@H](C)Oc2ccc(NS(=O)(=O)c3c(C)noc3C)cc2C(=O)N([C@H](C)CO)C[C@@H]1C	none (no result: ID4 SMM, p53 PUMA act)
COc1c(O)cc2oc(-c3ccc(O[C@@H]4O[C@H](CO)[C@@H](O)[C@H](O)[C@H]4O)cc3)cc(=O)c2c1O	STK33 kin inh 51.4 (no result: p53 PUMA act)
C[C@@H]1CN([C@H](C)CO)C(=O)Cc2cc(NS(=O)(=O)c3ccccc3)ccc2O[C@H]1CN(C)C(=O)Nc1ccccc1	none
